Measurements as given in PubChem BioAssay (Tox21).
“And” between values parts separate entries of the source, which are not always exact repeats. Equal entries are not always repeated. Results filed as inconclusive are left out. More than one record can exist for a structure, and the calls need not agree. The source made the active and inactive calls. Unless noted, calls come from the whole dose curve.

Columns and labels:
[1] = Nuclear factor erythroid 2-related factor 2/antioxidant responsive element (Nrf2/ARE) small molecule agonists: qHTS cell viability counter screen in human keratinocytes (AID 1919968; active = well fitted curve in the direction sought with a large enough effect in the repeat runs; an effect the other way counts as inactive or inconclusive; note: nearly all actives have a fitted effect of over 55% in size; note: potency is the fitted concentration of half-maximal effect)
Procedure, shortened: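 HaCaT ARE reporter line, 1,500 cells/well; 5 h settle, 37 C/5% CO2; cpd in DMSO pinned; 23 h exposure; CellTiter-Fluor, 1 h; fluorescence.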

[2] = biological target: Gonadotropin-releasing hormone receptor (Homo sapiens) (UniProt P30968); test: Human gonadotropin-releasing hormone receptor (GnRHR) small molecule agonists, calcium flux assay in GnRHR-HEK293 cells (AID 1920063); note: nearly all actives have a fitted effect of over 35% in size
Gonadotropin-releasing hormone receptor (Homo sapiens), sequence (P30968 whole entry, looked up): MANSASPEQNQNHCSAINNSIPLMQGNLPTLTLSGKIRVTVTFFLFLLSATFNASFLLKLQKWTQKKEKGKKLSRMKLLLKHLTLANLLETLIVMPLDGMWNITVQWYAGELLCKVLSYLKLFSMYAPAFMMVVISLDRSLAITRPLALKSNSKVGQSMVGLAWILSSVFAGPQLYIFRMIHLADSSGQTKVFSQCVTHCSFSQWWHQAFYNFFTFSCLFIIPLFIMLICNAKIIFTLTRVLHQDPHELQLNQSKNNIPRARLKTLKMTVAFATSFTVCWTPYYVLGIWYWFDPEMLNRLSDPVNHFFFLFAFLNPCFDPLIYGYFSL
Procedure, shortened: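 GnRHR-HEK293, 1500 cells/well, 18 h 37 C/5% CO2; Ca dye 1 h 37 C; cpd pinned (DMSO), agonist mode; kinetic FL 480/540, 3 min, 1 s reads; 15 conc, n=3.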

[3] = biological target: KiSS-1 receptor (Homo sapiens) (UniProt Q969F8); test: Human kisspeptin (KISS1R) small molecule agonists, calcium flux assay in KISS1R-HEK293 cells (AID 1920064; active = well fitted curve in the direction sought with a large enough effect in the repeat runs; an effect the other way counts as inactive or inconclusive)
KiSS-1 receptor (Homo sapiens), sequence (Q969F8 whole entry, looked up): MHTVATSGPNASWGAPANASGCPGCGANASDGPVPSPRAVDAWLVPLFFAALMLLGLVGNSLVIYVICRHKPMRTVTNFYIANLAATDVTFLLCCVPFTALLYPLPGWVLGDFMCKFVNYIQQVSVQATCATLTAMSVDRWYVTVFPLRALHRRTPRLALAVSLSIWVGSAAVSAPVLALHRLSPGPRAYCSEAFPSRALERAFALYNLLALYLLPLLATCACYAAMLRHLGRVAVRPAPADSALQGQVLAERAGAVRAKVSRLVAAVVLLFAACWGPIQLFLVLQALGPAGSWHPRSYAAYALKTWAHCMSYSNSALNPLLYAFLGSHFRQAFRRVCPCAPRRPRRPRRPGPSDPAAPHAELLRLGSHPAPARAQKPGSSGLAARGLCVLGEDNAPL
Procedure, shortened: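 Stable human KISS1R HEK293 line; 18 h plating, 37 C/5% CO2; calcium dye 1 h 37 C; compound pin transfer; kinetic fluorescence Ex/Em 480/540, 3 min.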

[4] = G protein-coupled receptor (GPCR) small molecule agonists, calcium flux assay: HEK293 wild type cell line counter screen (AID 1920065)
Procedure, shortened: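 Kinetic fluorescence at Ex/Em 480/540, recorded every second over 3 min, served as the read-out after compound addition. Each compound was tested at 15 concentrations in triplicate on cells pre-loaded with calcium dye for 1 h.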

[5] = p53 small molecule agonists, cell-based qHTS assay with human liver microsomes (AID 1963577);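 note: p53 response element beta-lactamase reporter cells with liver microsomes plus NADPH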
Procedure, shortened: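 Reporter activation was measured by LiveBLAzer fluorescence intensity in p53RE-bla cells, which had been exposed to compounds for 16 h at 37 C alongside 0.5 mg/mL human liver microsomes and 0.5 mg/mL NADPH (final concentrations).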

[6] = p53 small molecule agonists, cell-based qHTS assay with rat liver microsomes (AID 1963578)
Procedure, shortened: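 Compound in DMSO added to p53RE-bla cells 5 h post-plating; rat microsomes/NADPH 0.5 mg/mL final; 16 h, 37 C; LiveBLAzer 2 h RT.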

[7] = p53 small molecule agonists, cell-based qHTS assay with rat liver microsomes: qHTS cell viability counter screen (AID 1963580); note: nearly all actives have a fitted effect of over 45% in size
Procedure, shortened: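 HCT-116 p53RE-bla, 4,000 cells/well, 5 h pre-incubation; cpd + rat liver microsomes 0.5 mg/mL + NADPH 0.5 mg/mL (final); 16 h, 37 C; CellTiter-Glo, 30 min RT; luminescence.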

[8] = p53 small molecule agonists, cell-based qHTS assay: qHTS cell viability counter screen (AID 1963581); note: nearly all actives have a fitted effect of over 45% in size
Procedure, shortened: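 HCT-116 p53RE-bla cells, 4,000/well, plated 5 h before compound pin transfer; 16 h at 37 C; bla substrate 2 h RT; then CellTiter-Glo, 30 min RT, luminescence.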

[9] = p53 small molecule agonists, cell-based qHTS assay (AID 1963582; active = well fitted activation curve with a large enough effect in the signal ratio in the repeat runs, not every such curve was filed as active; the % refers to the signal ratio)
Procedure, shortened: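 Reporter line: p53RE-bla. Pre-incubation 5 h, 37 C, 5% CO2; compound (DMSO, pin tool) 16 h, 37 C; B/G FRET substrate 2 h RT; fluorescence intensity read.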

[10] = biological target: 5-hydroxytryptamine receptor 2A (Homo sapiens) (UniProt P28223); test: 5-hydroxytryptamine receptor 2A (HTR2A) small molecule antagonists, cell-based qHTS assay (AID 1963586); note: nearly all actives have a fitted effect of over 45% in size
5-hydroxytryptamine receptor 2A (Homo sapiens), sequence (P28223 whole entry, looked up): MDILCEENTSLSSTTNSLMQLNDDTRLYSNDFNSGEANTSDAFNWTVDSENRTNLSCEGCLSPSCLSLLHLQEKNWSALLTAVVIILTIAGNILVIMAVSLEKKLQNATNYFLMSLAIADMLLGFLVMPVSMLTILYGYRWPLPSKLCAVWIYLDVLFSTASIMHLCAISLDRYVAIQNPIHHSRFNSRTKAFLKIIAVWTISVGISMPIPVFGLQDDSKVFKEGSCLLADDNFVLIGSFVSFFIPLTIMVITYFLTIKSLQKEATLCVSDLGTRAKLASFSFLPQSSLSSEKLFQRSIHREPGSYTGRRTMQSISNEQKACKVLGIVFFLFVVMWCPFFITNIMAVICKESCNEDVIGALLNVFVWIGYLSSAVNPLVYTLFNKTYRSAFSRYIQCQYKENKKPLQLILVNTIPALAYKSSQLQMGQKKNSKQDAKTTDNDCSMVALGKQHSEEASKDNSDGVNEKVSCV
Procedure, shortened: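 Antagonist-mode intracellular calcium assay: DOI (4 nM) added after 5 min compound pre-incubation at room temperature to dye-loaded HTR2A-CHO cells. Fluorescence followed for 3 min, sampled every second.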

[11] = biological target: Muscarinic acetylcholine receptor M1 (Homo sapiens) (UniProt P11229); test: Cholinergic receptor muscarinic 1 (CHRM1) small molecule antagonists, cell-based qHTS assay (AID 1963588); note: nearly all actives have a fitted effect of over 40% in size
Muscarinic acetylcholine receptor M1 (Homo sapiens), sequence (P11229 whole entry, looked up): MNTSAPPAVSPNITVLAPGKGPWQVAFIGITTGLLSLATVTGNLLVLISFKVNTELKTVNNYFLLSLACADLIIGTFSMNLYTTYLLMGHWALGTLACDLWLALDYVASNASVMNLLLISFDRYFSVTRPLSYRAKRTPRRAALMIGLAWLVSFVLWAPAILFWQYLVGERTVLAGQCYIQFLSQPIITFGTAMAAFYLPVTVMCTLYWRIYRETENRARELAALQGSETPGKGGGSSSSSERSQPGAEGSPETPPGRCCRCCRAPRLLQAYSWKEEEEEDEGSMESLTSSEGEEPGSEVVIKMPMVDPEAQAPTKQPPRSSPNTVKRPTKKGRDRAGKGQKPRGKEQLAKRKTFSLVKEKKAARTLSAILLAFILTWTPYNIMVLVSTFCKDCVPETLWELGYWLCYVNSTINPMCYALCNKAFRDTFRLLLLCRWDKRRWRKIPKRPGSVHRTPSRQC
Procedure, shortened: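 CHRM1-CHO calcium-flux assay, antagonist mode. Cells were seeded 18 h, dye-loaded 1 h at 37 C and given compound for 5 min at RT, then acetylcholine was added at 50nM. FDSS fluorescence was read 3 min; 15 concentrations, three runs.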

[12] = biological target: Muscarinic acetylcholine receptor M1 (Homo sapiens) (UniProt P11229); test: Cholinergic receptor muscarinic 1 (CHRM1) small molecule agonists, cell-based qHTS assay (AID 1963589); note: nearly all actives have a fitted effect of over 35% in size
Procedure, shortened: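 Human M1 in stable CHO line; 18 h plating, 1 h dye load 37 C; cpd added (agonist mode); Ca2+ fluorescence kinetic read, 1 s intervals; 15 conc, 3 runs.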

[13] = cAMP Responsive Elements (CRE) small molecule agonists, cell-based qHTS assay (AID 1963590)
Procedure, shortened: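 HEK 293T CRE-bla, 2,000 cells/well, 18 h preincubation 37 C/5% CO2; cpds (DMSO) pinned, 3 h; LiveBLAzer B/G FRET substrate, 2 h RT.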

[14] = cAMP Responsive Elements (CRE) small molecule antagonists, cell-based qHTS assay (AID 1963591; active = well fitted inhibition curve with a large enough effect in the signal ratio in the repeat runs, not every such curve was filed as active; the % refers to the signal ratio)
Procedure, shortened: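 Beta-lactamase reporter read by FRET substrate (LiveBLAzer B/G) after 2 h at room temperature. CRE-bla HEK293T cells had received compound plus 0.25 uM (final) NKH477 for 3 h at 37 °C.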

[15] = biological target: Beta-2 adrenergic receptor (Homo sapiens) (UniProt P07550); test: Adrenergic beta2 receptor (ADRB2) small molecule antagonists, cell-based qHTS assay (AID 1963592); note: series mostly up to about 92 µM; nearly all actives have a fitted effect of over 50% in size
Beta-2 adrenergic receptor (Homo sapiens), sequence (P07550 whole entry, looked up): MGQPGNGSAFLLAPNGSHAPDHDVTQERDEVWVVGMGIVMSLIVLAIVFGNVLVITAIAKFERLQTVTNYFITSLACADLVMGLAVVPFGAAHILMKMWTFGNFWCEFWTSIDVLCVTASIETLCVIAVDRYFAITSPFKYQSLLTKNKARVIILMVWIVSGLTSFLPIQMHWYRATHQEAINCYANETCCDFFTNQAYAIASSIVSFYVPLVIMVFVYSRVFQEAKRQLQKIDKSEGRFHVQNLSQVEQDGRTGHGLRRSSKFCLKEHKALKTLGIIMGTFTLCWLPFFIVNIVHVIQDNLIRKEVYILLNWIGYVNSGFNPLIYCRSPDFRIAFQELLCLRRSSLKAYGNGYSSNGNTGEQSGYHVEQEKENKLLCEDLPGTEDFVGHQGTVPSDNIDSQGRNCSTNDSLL
Procedure, shortened: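 Cells (CHO, stable ADRB2 overexpression) incubated 18-20hr at 37C; compounds added from DMSO; agonist mix (1nM isoproterenol, 100uM IBMX, 25uM Ro-20-1724) added; 0.5hr RT; d2-cAMP and anti-cAMP-cryptate added; 1hr RT; 665/615 nm read.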

[16] = biological target: D(2) dopamine receptor (Homo sapiens) (UniProt P14416); test: Dopamine D2 receptor (DRD2) small molecule agonists, cell-based qHTS assay (AID 1963594); note: nearly all actives have a fitted effect of over 35% in size
D(2) dopamine receptor (Homo sapiens), sequence (P14416 whole entry, looked up): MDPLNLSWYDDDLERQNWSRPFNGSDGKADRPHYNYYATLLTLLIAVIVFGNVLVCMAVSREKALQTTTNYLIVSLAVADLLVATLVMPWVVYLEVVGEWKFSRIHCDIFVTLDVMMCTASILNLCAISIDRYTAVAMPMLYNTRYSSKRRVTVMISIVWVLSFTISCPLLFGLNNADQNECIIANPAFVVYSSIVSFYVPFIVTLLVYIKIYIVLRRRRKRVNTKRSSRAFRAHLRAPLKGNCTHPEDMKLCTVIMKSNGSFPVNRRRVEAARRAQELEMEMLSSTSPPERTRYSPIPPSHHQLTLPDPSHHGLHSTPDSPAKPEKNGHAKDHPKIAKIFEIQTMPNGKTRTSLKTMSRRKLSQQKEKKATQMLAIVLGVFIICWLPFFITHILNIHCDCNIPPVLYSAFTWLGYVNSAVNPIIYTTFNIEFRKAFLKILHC
Procedure, shortened: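 cAMP accumulation in DRD2-HEK293 cells measured by HTRF after 1 h detection; compounds added 10 min before NKH477 (200nM […]) forskolin-analogue stimulation, 30 min at room temperature, with Ro20-1724 present at 0.1 mM final.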

[17] = p53 small molecule agonists, cell-based qHTS assay with human liver microsomes: qHTS cell viability counter screen (AID 1963579); note: nearly all actives have a fitted effect of over 45% in size; note: potency is the fitted concentration of half-maximal effect
Procedure, shortened: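 HLM-supplemented (0.5 mg/mL final) and NADPH-supplemented (0.5 mg/mL final) p53RE-bla cultures, 4,000 cells per well, were dosed with compounds in DMSO for 16 h at 37 C; luminescent ATP detection (CellTiter-Glo, 30 min, room temperature) quantified surviving cells.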

[18] = biological target: 5-hydroxytryptamine receptor 2A (Homo sapiens) (UniProt P28223); test: 5-hydroxytryptamine receptor 2A (HTR2A) small molecule agonists, cell-based qHTS assay (AID 1963587); note: nearly all actives have a fitted effect of over 30% in size
Procedure, shortened: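 Kinetic calcium-flux fluorescence (2 min, 1 sec intervals) after compound addition in agonist mode. HTR2A-CHO cells were cultured 18 h, then dye-loaded 1 h at 37 C.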

[19] = biological target: D(2) dopamine receptor (Homo sapiens) (UniProt P14416); test: Dopamine D2 receptor (DRD2) small molecule antagonists, cell-based qHTS assay (AID 1963595; active = well fitted inhibition curve with a large enough effect in the signal ratio in the repeat runs, with a control signal flat; the % refers to the signal ratio)
Procedure, shortened: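 HEK293 cells stably expressing DRD2 were preincubated with 0.1 mM Ro20-1724, then with compound for 10 min at room temperature. Cells were stimulated with 200 nM NKH477 plus 12 nM quinpirole for 30 min, and cAMP was read by HTRF.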

[20] = biological target: Beta-2 adrenergic receptor (Homo sapiens) (UniProt P07550); test: Adrenergic beta2 receptor (ADRB2) small molecule agonists, cell-based qHTS assay (AID 1963593);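 note: CHO cells stably overexpressing human ADRB2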
Procedure, shortened: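 CHO cells stably over-expressing ADRB2 were plated overnight at 37C, then dosed with compounds plus a stimulation mix containing 100uM IBMX and 25uM Ro-20-1724 for 0.5hr at room temperature. cAMP was measured by HTRF competition, 1hr.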

Measured: Potency

CCOC(=S)S
inactive: [2] | [3] | [4] | [5] | [6] | [7] | [8] | [9] | [10] | [11] | [12] | [13] | [14] | [15] | [16]
active: [1] 27.3 µM and 18.3 µM

COc1cc(-c2ccc(N)c(OC)c2)ccc1N
inactive: [1] | [2] | [3] | [4] | [5] | [6] | [17] | [7] | [8] | [9] | [10] | [18] | [11] | [12] | [13] | [14] | [16] | [19]

COS(=O)(=O)OC
inactive: [1] | [2] | [3] | [4] | [5] | [6] | [17] | [7] | [8] | [9] | [10] | [18] | [11] | [12] | [13] | [15] | [16] | [19]

Clc1ccc(C2(Cn3cncn3)OCCO2)c(Cl)c1
inactive: [1] | [2] | [3] | [4] | [5] | [6] | [17] | [10] | [18] | [11] | [12] | [14] | [15] | [20] | [19]

O=C(O)CCCOc1ccc(Cl)cc1Cl
inactive and 29.4 µM (active): [17]
inactive: [1] | [2] | [3] | [4] | [5] | [6] | [7] | [8] | [18] | [11] | [15] | [20] | [16]

C=CCOC(N)=O
inactive: [1] | [2] | [3] | [4] | [5] | [6] | [17] | [7] | [8] | [9] | [10] | [18] | [12] | [13] | [14] | [15] | [20] | [16] | [19]

COC(=O)NS(=O)(=O)c1ccc(N)cc1
inactive: [1] | [2] | [3] | [4] | [5] | [6] | [17] | [7] | [8] | [9] | [10] | [18] | [11] | [13] | [14] | [15] | [20] | [16] | [19]

Nc1cc(Cl)cc(C(=O)O)c1Cl
inactive: [1] | [2] | [3] | [4] | [5] | [6] | [17] | [7] | [9] | [10] | [18] | [11] | [12] | [13] | [15] | [20] | [19]
